In the library only some 4.5% were active in any assay of this set; here they are far more common.
hgDAF12 agonist – hgDAF-12 agonism, primary luciferase screen; HEK293 GAL4-hgDAF12 UAS-luciferase reporter, agonist luminescence; normalized to butyrate control; 1.8% of 370,000 active; activation, % at 6.8 µM;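 active = activation above a cutoff set at the mean of all screened compounds plus 3 SD, cut at about 10% in these data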
DAX1 inh-1 – NR0B1 (DAX1) inhibition; HEK293 Gal4-DAX1 luciferase reporter, luminescence; P51843; AID 504766; 0.99% of 340,000 active; inhibition, % at 6.75 µM;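 active = inhibition above the mean over all tested compounds plus 3 SD, cut at about 4.2% in these data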;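 note: inhibition shows as a rise in luminescence from relieved DAX1 repression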
hcDAF-12 act – H. contortus DAF-12 activation, primary screen. activation, % at 6.8 µM. HEK293 hcDAF-12 lit1-tk-luc reporter, luminescence; 0% DMSO, 100% Δ7-dafachronic acid. 1.4% of 370,000 active;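 active = activation above the mean of all tested compounds plus 3 SD, cut at about 5.5% in these data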
ssDAF12 agonist – activates DAF-12 receptor from parasite S. stercoralis; activation, % at 6.8 µM; HEK293 ssDAF-12/GRIP1 lit1-tk-luc reporter, luminescence; % of 3 µM dafachronic acid response; 1% of 370,000 active; AID 652126;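 active = activation above the mean over all tested compounds plus 3 SD, cut at about 0.9% in these data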
DAX1 inh-2 – inhibitors of DAX1 repression of SF-1 activated StAR promoter; HEK293T StAR-luciferase reporter, SF-1/DAX-1 repression relief; inhibition, % at 6.8 µM; 1.1% of 370,000 active; AID 652010;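 active = inhibition above the mean over all tested compounds plus 3 SD, cut at about 3.6% in these data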;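 note: higher inhibition means more luminescence from relief of DAX-1 repression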
GAA850 FXN act – increases GAA850 frataxin promoter reporter activity; activation, % at 6 µM; HEK293 lucGAA850 FXN promoter luciferase reporter, 24 h; percent of 10 µM SAHA response; AID 540364; 0.56% of 360,000 active;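 active = activation above the average of all compounds screened plus 3 SD, cutoff fixed separately per campaign, cut at about 7.5% in these data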
DAX1 inh confirm – confirmation of human DAX1 (NR0B1) inhibitors; AID 652134; inhibition, % at 6.8 µM; HEK293T StAR-promoter luciferase reporter, SF-1/DAX-1 repression; 87% of 2,400 active; shares compounds with DAX1 inh-2;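 active = inhibition above the average of every tested compound plus 3 SD, cut at about 3.8% in these data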;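 note: active compounds raise luminescence by relieving repression of the StAR reporter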
SF1 mutant ctr – counter-screen for DAX1 inhibitors: nonselective inhibitors with SF-1 AF2 mutant; 78% of 2,400 active; inhibition, % at 6.8 µM; HEK293 StAR-luciferase, luminescence; shares compounds with DAX1 inh-2;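 active = inhibition above the mean of all tested compounds plus 3 SD, cut at about 3% in these data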
LXRb hcDAF ctr – counter-screen for hcDAF-12 agonists: agonists of human LXR-beta. shares compounds with hcDAF-12 act. HEK293 Gal4-LXR tk-luc reporter, luminescence, 24 h; normalized: DMSO 0%, positive control 100%. activation, % at 6.8 µM. 3,400 tested, under 10 active;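 active = mean percent activation of the reporter above a cutoff set as the average over tested compounds plus their standard deviation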
Target sequence (P55055 whole entry, looked up, the tested form may be a part): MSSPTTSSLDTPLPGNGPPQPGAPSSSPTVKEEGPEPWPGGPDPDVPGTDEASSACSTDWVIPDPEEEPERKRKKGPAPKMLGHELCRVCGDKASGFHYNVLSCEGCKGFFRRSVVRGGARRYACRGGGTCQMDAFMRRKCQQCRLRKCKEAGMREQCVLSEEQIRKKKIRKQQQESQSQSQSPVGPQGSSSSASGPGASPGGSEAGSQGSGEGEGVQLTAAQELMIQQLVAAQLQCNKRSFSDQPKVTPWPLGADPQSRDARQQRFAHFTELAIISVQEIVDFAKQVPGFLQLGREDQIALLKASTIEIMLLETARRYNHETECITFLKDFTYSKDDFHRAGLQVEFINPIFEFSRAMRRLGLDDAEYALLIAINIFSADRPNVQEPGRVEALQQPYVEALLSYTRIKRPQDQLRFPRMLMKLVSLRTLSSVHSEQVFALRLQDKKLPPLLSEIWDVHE
hcDAF12 ag – confirmation of H. contortus DAF-12 agonists; shares compounds with hcDAF-12 act; HEK293 hcDAF-12 lit1-tk-luc reporter, luminescence; % of Δ7-dafachronic acid response; activation, % at 6.8 µM; 61% of 3,400 active; AID 743032;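 active = mean activation across triplicate tests above the threshold derived from the earlier primary screen, cut at about 5.5% in these data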
hgDAF12 conf – hgDAF-12 agonism, confirmation assay | shares compounds with hgDAF12 agonist | HEK293 GAL4-hgDAF12 luciferase reporter, agonist mode; percent of butyrate response | activation, % at 6.8 µM | 80% of 3,300 active;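 active = mean activation over triplicate wells above the hit cutoff derived from the earlier primary screen, cut at about 11% in these data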
LXRb DAF12 ctr – counter-screen for DAF-12 agonists: agonists of human LXR-beta; shares compounds with hgDAF12 agonist; HEK293 Gal4-LXR luciferase reporter, 24 h; activation, % at 6.8 µM; 3,300 tested, under 10 active;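 active = mean activation of the triplicate above a set limit carried over from the primary screen, none filed active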
A number is an active result; - = inactive; . = not tested or not shown.

SMILES	hgDAF12 agonist	DAX1 inh-1	hcDAF-12 act	ssDAF12 agonist	DAX1 inh-2	GAA850 FXN act	DAX1 inh confirm	SF1 mutant ctr	LXRb hcDAF ctr	hcDAF12 ag	hgDAF12 conf	LXRb DAF12 ctr
O=C(NCc1ccccc1)c1cccc(COc2ccccc2Cl)c1	-	-	-	-	-	-	.	.	.	.	.	.
Cc1ccnc(NC(=O)C2CC(=O)N(c3ccc4c(c3)OCCO4)C2)c1 (configuration not stated)	15	-	-	-	12	-	12	6.2	.	.	16	-
O=C(CSc1nc2ccccc2[nH]1)N/N=C/c1ccncc1	-	.	-	-	-	-	.	.	.	.	.	.
COC(=O)c1cscc1NC(C)=O	-	-	-	-	-	-	.	.	.	.	.	.
O=C(Nc1nc2ccc(S(=O)(=O)N3CCCC3)cc2s1)c1cccs1	-	-	-	-	-	-	.	.	.	.	.	.
O=C(CSc1cnc2ccccc2n1)c1ccc(F)cc1	19	-	9.2	1.1	5.4	-	7.3	4.4	-	-	17	-
CC(C)C(=O)Nc1ccc2nn(-c3ccccc3)nc2c1	22	-	8.8	1.0	12	-	13	7.3	-	8.4	19	-
O=C(O)CCc1nc2ccccc2c(=O)[nH]1	-	-	-	-	-	-	.	.	.	.	.	.
Cc1nc(-c2ccccc2)sc1-c1ccnn1C	16	-	8.8	-	6.2	-	15	7.9	-	5.8	18	-
C=CCn1c(C)cc(C(=O)Cn2nc(C(=O)O)c3ccccc3c2=O)c1C	15.3	-	-	0.9	5.0	-	10.2	4.0	.	.	13.2	-
O=S1(=O)c2ccc(N3CCCC3)cc2Oc2ccccc2CN1Cc1cn(Cc2ccc(F)cc2)nn1	-	.	-	-	-	.	.	.	.	.	.	.
CCc1nnc(NC(=O)c2sc3nc4c(cc3c2N)CCCCC4)s1	16	-	6.7	-	5.0	-	12	7.8	-	6.5	14	-
O=C(Nc1ccc2c(c1)CCC2)Nc1ccccc1Cl	14	-	-	-	8.8	-	9.8	7.8	.	.	22	-
COCC(=O)N(Cc1ccccc1)c1ccccn1	-	-	-	-	-	-	.	.	.	.	.	.
COC(=O)[C@]12C[C@H](CC(=O)N3CCN(C(=O)C4CC4)CC3)C(=O)N(Cc3cccc4ccccc34)C1=C[C@H](C(C)C)O[C@@H]2C1CC1	-	.	-	-	-	.	.	.	.	.	.	.
O=C(Cn1c2ccccc2c(=O)c2ccccc21)Nc1cccc(F)c1	-	-	-	-	-	-	.	.	.	.	.	.
CC(C)(C)NC(=O)C(c1ccncc1)n1c(-c2ccc(C(F)(F)F)cc2)nc2ccccc21 (configuration not stated)	17.0	.	9.2	1.4	10.5	.	10.6	7.9	-	-	16.8	-
C=CCn1c(=N)n(CC(=O)c2ccc(OC)cc2)c2ccccc21	-	-	-	-	-	-	.	.	.	.	.	.
Cc1noc(NS(=O)(=O)c2ccc(N/C=C\C(=O)c3ccncc3)cc2)c1C	-	-	-	-	-	-	.	.	.	.	.	.
CCCCN1C(C)=CC(=C2C(=O)c3ccccc3C2=O)C=C1C	22	-	7.5	-	6.7	-	6.1	-	-	11	12	-
O=C(Nc1ccc2c(c1)OCO2)c1ccc(Cl)cc1Cl	18.4	-	10.8	-	15.9	-	14.5	5.0	-	6.6	17.4	-
c1ccc2sc(Nc3nc4cc5c(cc4s3)OCO5)nc2c1	18	-	7.4	2.3	5.4	-	12	7.8	-	8.2	17	-
CC(C)c1ccc(Nc2ncccc2C(=O)O)cc1	22	-	6.0	-	6.4	-	15	7.4	.	.	21	-
CC1=Nc2ccccc2N=C(N)C1c1ccccc1 (configuration not stated)	18	-	7.4	1.5	5.1	-	3.7	4.3	-	-	13	-
CN(C)c1ccc(C=Cc2cnccn2)cc1	18	-	-	-	6.7	-	16	9.8	.	.	16	-
SMILES	hgDAF12 agonist	DAX1 inh-1	hcDAF-12 act	ssDAF12 agonist	DAX1 inh-2	GAA850 FXN act	DAX1 inh confirm	SF1 mutant ctr	LXRb hcDAF ctr	hcDAF12 ag	hgDAF12 conf	LXRb DAF12 ctr
Cc1ccc(NC(=O)COc2ccccc2C=O)cc1Cl	20	-	5.8	-	4.5	-	9.6	5.4	.	.	15	-
CC(C)c1ccc(NC(=O)c2ccccc2NC(=O)C2CC=CCC2C(=O)O)cc1 (configuration not stated)	15	5.5	-	-	8.3	-	-	3.6	.	.	-	-
COc1cccc(NC(=O)n2ncc3c(C)cccc32)c1	16.9	-	13.3	1.8	-	-	.	.	-	13.5	.	.
Clc1ccccc1-c1nc(-c2ccccc2)n[nH]1	12.5	-	14.7	-	-	-	.	.	-	6.6	.	.
COc1ccc(/C(N)=N/OC(=O)CC2CCCCC2)cc1OC	-	-	-	-	-	-	.	.	.	.	.	.
Cc1cc(N(C)C)ccc1N=Nc1ccc2ncccc2c1	15.2	5.5	13.4	1.7	5.2	-	18.0	7.6	-	12.6	17.9	-
O=C(COC(=O)Cc1ccccc1[N+](=O)[O-])NCc1ccc(F)cc1	-	-	-	-	-	-	.	.	.	.	.	.
Cc1cc(C(=O)Nc2ccc(Br)cn2)sc1C	14	-	5.8	-	6.3	-	13	8.6	.	.	18	-
COCCNc1nc(-c2cc3ccccc3o2)cs1	16	-	8.7	-	6.7	-	9.9	7.2	-	7.5	18	-
O=C(Nc1ccc(N2CCCC2)cc1)c1ccc(Br)o1	16.4	-	9.2	-	6.0	-	12.5	6.0	-	7.9	16.8	-
CS(=O)(=O)c1ccc(-c2cccc(NC(=O)c3ccc(Br)o3)c2)nn1	-	-	-	-	-	-	.	.	.	.	.	.
COc1cc2cc(C(=O)N(C)Cc3ccccc3)[nH]c2cc1OC	-	-	-	-	-	-	.	.	.	.	.	.
Cc1cc2c(c(=O)o1)[C@@]1(C(=O)N(C)c3ccccc31)C1=C(CC(C)(C)CC1=O)O2	-	.	-	-	-	.	.	.	.	.	.	.
